What all share (experiment): NCI-60 one-dose screen, 48 h (100 = growth as untreated, 0 = no growth, -100 = all killed)
Settings in all cases: 10 µM unless noted

Assay [1] has as its system T-47D breast.
The subject of assay [2] is BT-549 breast.
For assay [3], the system named is MDA-MB-435 melanoma.
Assay [4] has as its system SW-620 colon.
The test system of assay [5] is MCF7 breast.
The test system of assay [6] is HCT-116 colon.
The subject of assay [7] is KM12 colon.
The test system of assay [8] is HCC-2998 colon.

We go through 27 compounds from PubChem BioAssay (NCI).

This is part of a sample that, as a whole, favours compounds with a hit. Of some 83,000 tested, about 20% had one in any assay.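 Plates (96-well) were seeded with cells, treated with compound at one concentration, and incubated for 48 hours before percent growth was determined.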 Values without a mark were called inactive. Calls of active or inactive are those of the source. Rule for the calls: active = growth percent below 10; inactive = the rest.

Regarding `Cc1cc(C)nc(SC2=C(Nc3ccc(C)c(Cl)c3)C(=O)N(Cc3ccccc3)C2=O)n1`, the growth was 26% [30 µM] in assay [1]; 51.6% [30 µM] in assay [2]; 51.5% [30 µM] in assay [3]; 70.9% [30 µM] in assay [4]; 39.6% [30 µM] in assay [5]; 42.9% [30 µM] in assay [6]. Further, the growth in assay [7] is 66.2% [30 µM].
Take `CCCc1cc(=O)n2c(C(=O)Nc3ccc(F)cc3)c(C(=O)Nc3ccc(F)cc3)sc2n1`: the growth in assay [1] was 97.1% [30 µM]; in assay [2] it was 78.4% [30 µM]; in assay [3] it was 83% [30 µM]; in assay [4] it was 82.9% [30 µM]; in assay [5], 62.6% [30 µM]; in assay [6], 38.1% [30 µM]. In addition, the growth in assay [7] was 84.9% [30 µM].
Take `COc1cc(-c2nc3cc(Cl)c(Cl)cc3[nH]2)ccc1OCC(=O)N=Nc1c(O)[nH]c2ccccc12`: the growth in assay [1] was -63.4% (active); in assay [2] it was -90.3% (active); in assay [4] it was -46.9% (active); in assay [5], -76.1% (active); in assay [6] it was -75.6% (active); in assay [8], -91.1% (active). Also, the growth in assay [7] was -81.5% (active).
As to `CC[C@H]1OC(=O)[C@H](C)[C@@H](O[C@H]2C[C@@](C)(OC)[C@@H](O)[C@H](C)O2)[C@H](C)[C@@H](O[C@@H]2O[C@H](C)C[C@H](N(C)C)[C@H]2O)[C@](C)(O)C[C@H](C)CN(C)[C@H](C)[C@@H](O)[C@]1(C)O`, the growth in assay [1] was 108%; in assay [2] it was 98.4%; in assay [3], 96.9%; in assay [4] it was 84.2%; in assay [6], 90.3%; in assay [8], 95.9%. In addition, the growth in assay [7] was 95.4%.
On to `CCOC(=O)c1csc(NC(=O)COc2cccc(/C=C3\CSc4ccccc4C3=O)c2)n1`, for which the growth in assay [1] is 73.8%; in assay [2] it was -88% (active); in assay [4] it was -65.5% (active); in assay [5], 2.02% (active); in assay [6] it was 4.95% (active); in assay [8], -31.8% (active). Besides, the growth in assay [7] is -64.4% (active).
Turning to `O=C1c2cccc3cccc(c23)C(=O)N1CCCCN1CCN(CCCCOc2ccc(-c3nc4ccc(N5CCOCC5)cc4[nH]3)cc2)CC1`, the growth in assay [1] was 77.2%; in assay [2], 91.7%; in assay [3], 88.3%; in assay [4], 95.1%; in assay [5], 74.1%; in assay [6], 69.1%. In assay [7], the growth is 92.1%.
Regarding `NC(=NCCCOc1ccc(Cl)cc1)Nc1ccc(C(F)(F)F)cc1`, the growth in assay [1] is 2.82% (active); in assay [2], 73.2%; in assay [3] it was 8.95% (active); in assay [4], 14.5%; in assay [5], 9.17% (active); in assay [6] it was 8.24% (active). Besides, in assay [7], the growth is 25.2%.
In the case of `Cc1nn(-c2ccc(F)cc2)c2ncnc(Nc3ccc(NC(=O)Nc4ccc(Cl)c(C(F)(F)F)c4)cc3)c12`, the growth in assay [1] is 2.53% (active); in assay [2], 57.9%; in assay [4] it was 19.9%; in assay [5], 12.8%; in assay [6], 32.1%; in assay [8], 22.2%. Also, the growth in assay [7] was 14.7%.
In the case of `COc1cccc2c1C(=O)c1c(O)c3c(c(O)c1C2=O)C[C@](O)(C(=O)CO)C[C@H]3O[C@@H]1C[C@@H](NC(=O)CCCCCN(C)C2(c3ccc(F)cc3)CC3CCC2C3)[C@H](O)[C@@H](C)O1` (some centres undefined), the growth is 86.3% in assay [1]; 52% in assay [2]; -17.9% (active) in assay [3]; -74.9% (active) in assay [4]; -46.2% (active) in assay [5]; -91.8% (active) in assay [6]. In assay [7], the growth is -68.5% (active).
On to `OC(COc1cccc2ccccc12)CN1CCN(c2ccccc2Cl)CC1` (centres undefined), for which the growth was 74.5% in assay [1]; 106% in assay [2]; 100% in assay [3]; 88.5% in assay [4]; 105% in assay [5]; 71.4% in assay [6]. In addition, in assay [7], the growth was 99.7%.
As to `Cc1cc(C)nc(SC2=C(Nc3cccc(Cl)c3C)C(=O)N(Cc3ccccc3)C2=O)n1`, the growth was 37.1% [30 µM] in assay [1]; 48.1% [30 µM] in assay [2]; 42.1% [30 µM] in assay [3]; 65.4% [30 µM] in assay [4]; 30.7% [30 µM] in assay [5]; 44.1% [30 µM] in assay [6]. Further, in assay [7], the growth is 53.2% [30 µM].
On to `O=C1/C(=C/c2ccc3c(c2)OCO3)SC(=S)N1CCc1ccc(O)cc1`, for which the growth in assay [1] is 59.2%; in assay [2], 96.6%; in assay [4] it was 111%; in assay [5], 112%; in assay [6], 101%; in assay [8] it was 103%. Further, the growth in assay [7] is 86.3%.
For `N#Cc1nnn(-c2ccc(S(N)(=O)=O)cc2)c1NCC(=O)c1ccccc1`, the growth in assay [1] was 95.4%; in assay [2] it was 98%; in assay [4] it was 97.2%; in assay [5] it was 93.3%; in assay [6], 95%; in assay [8], 112%. Moreover, the growth in assay [7] is 99.4%.
As for `c1ccc2[nH]c(-c3ccc(Nc4nc(N5CCCC5)nc5[nH]ncc45)cc3)nc2c1`, the growth in assay [1] is -52.6% (active); in assay [2], 59.7%; in assay [3], -76.6% (active); in assay [4], -64.1% (active); in assay [5] it was -21.5% (active); in assay [6], -71.8% (active). Also, the growth in assay [7] was -32.6% (active).
In the case of `CCCSc1ccc2nc(NC(=O)OC)[nH]c2c1`, the growth was 57.4% in assay [1]; 45.5% in assay [2]; -51% (active) in assay [3]; 24% in assay [4]; 15.5% in assay [6]; -4.45% (active) in assay [8]. In addition, the growth in assay [7] is 14%.
Regarding `CC(C)c1c(C(=O)c2ccccc2)c(-c2ccccc2)c(-c2ccc(F)cc2)n1CC[C@@H](O)C[C@@H](O)CC(=O)O`, the growth in assay [1] was 91.4%; in assay [2], 70.2%; in assay [3], 68.9%; in assay [4], 76.2%; in assay [6], 47.4%; in assay [8], 85.6%. Moreover, the growth in assay [7] was 91%.
Take `FC(F)(F)c1ccc(-c2cn3nc(-c4c[nH]c5ccc(Br)cc45)sc3n2)cc1`: the growth in assay [1] is 67.6%; in assay [2], 105%; in assay [4] it was 97.3%; in assay [5], 74.9%; in assay [6], 93.1%; in assay [8], 95.6%. Besides, the growth in assay [7] was 87.3%.
As for `COc1ccc(/C=C/c2nc(-c3n[nH]c(=O)n3-c3ccccc3)c3ccccc3n2)cc1`, the growth in assay [1] is 89.3%; in assay [2] it was 111%; in assay [4], 89.6%; in assay [5] it was 90.6%; in assay [6], 104%; in assay [8] it was 112%. Moreover, in assay [7], the growth was 94.2%.
`CC1=C/C(=C(\c2ccc(N(C)C)cc2)c2ccc([N+](C)(C)C)cc2)C=CC1=[N+](C)C`: the growth in assay [1] was 52.2%; in assay [2], 96.1%; in assay [4], 66.5%; in assay [5], 59.9%; in assay [6], 36.1%; in assay [8], 77.3%. In assay [7], the growth is 61.4%.
For the compound `CC[C@@H]1O[C@H](O[C@@H](c2cnc[nH]2)[C@H](NC(=O)c2nc([C@H](CC(N)=O)NC[C@@H](N)C(N)=O)nc(N)c2C)C(=O)N[C@H](C)[C@H](O)[C@H](C)C(=O)N[C@@H](C(=O)NCCc2nc(-c3nc(C(=O)NCCCCN=C(N)N)cs3)cs2)[C@@H](C)O)[C@H](O[C@@H]2O[C@H](CO)[C@H](O)[C@H](OC(N)=O)[C@@H]2O)[C@H](C)[C@@H]1C`, the growth in assay [1] was 57.4%; in assay [2] it was 78.3%; in assay [3] it was 81.9%; in assay [4], 68.1%; in assay [6], 37%; in assay [8] it was 69.7%. Moreover, the growth in assay [7] was 57.9%.
With `CC1SC(c2ccc(N(C)C)cc2)N(NC(=O)C(O)(c2ccccc2)c2ccccc2)C1=O` (centres undefined), the growth in assay [1] was 87.6%; in assay [2], 93.1%; in assay [3], 84.3%; in assay [4], 104%; in assay [5], 118%; in assay [6] it was 80.8%. Besides, the growth in assay [7] was 87.4%.
For the compound `COc1cc2c(cc1O)CC[C@@H]1[C@@H]2CC[C@]2(C)[C@@H](OCCN(C)C)CC[C@@H]12`, the growth in assay [1] is 58.3%; in assay [2], 43.5%; in assay [3], -56.8% (active); in assay [4], 13.1%; in assay [5] it was 37.1%; in assay [6], 7.27% (active). Besides, the growth in assay [7] is 24.2%.
For `C=C1C(=O)O[C@H]2[C@H]1CC/C(COC(=O)NCc1ccc(OC)c(OC)c1)=C\CC[C@@]1(C)O[C@@H]21`, the growth in assay [1] was 30.2%; in assay [2] it was 75.2%; in assay [3], 54.8%; in assay [4], 14.1%; in assay [5], 34.5%; in assay [6], 7.17% (active). Moreover, in assay [7], the growth is 90.9%.
On to `COc1ccc2c(c1)C(=O)/C(=C/c1cccnc1)CC2`, for which the growth is 80.2% in assay [1]; 101% in assay [2]; 89.5% in assay [3]; 102% in assay [4]; 45.3% in assay [5]; 81.2% in assay [6]. The growth in assay [7] was 66.2%.
In the case of `CCCCCCN(CCCCCC)C(=N)c1ccnc2ccccc12`, the growth was 88.1% in assay [1]; 73.8% in assay [2]; 61.8% in assay [3]; 59.8% in assay [4]; 31.2% in assay [6]; -59.9% (active) in assay [8]. The growth in assay [7] is 71.1%.
As for `COc1ccc(C(=O)/C=C/c2cccnc2Nc2cc(OC)c(OC)c(OC)c2)cc1`, the growth is 44.1% in assay [1]; 36.3% in assay [2]; -42.5% (active) in assay [4]; 12.9% in assay [5]; 13.7% in assay [6]; 22.9% in assay [8]. Also, the growth in assay [7] was 14%.
Turning to `CCCCCCCCCCCCC[N+](C)(C)Cc1ccccc1`, the growth in assay [1] is 15.1%; in assay [2], -72.9% (active); in assay [3] it was -73.6% (active); in assay [4] it was -37.6% (active); in assay [6], -89.9% (active); in assay [8], -80.5% (active). The growth in assay [7] was -93.6% (active).
